Laboratory results as given in PubChem BioAssay AID463200 (Sanford-Burnham Center for Chemical Genomics, 2010).
The list shows a part of the results. The source made the active and inactive calls. No stated cut-off is given here; in the data, active means z-score above about 6.3; inactive means the rest.

Experiment: toxicity to mouse AML12 liver cells – imaging, DAPI nuclear morphology imaging, counter-screen for hepatic lipid droplet formation project (AID 463200);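 further: compound exposure lasted overnight at 37 °C before fixation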
Details: AML12 mouse hepatocytes, DAPI nuclear morphology cytotoxicity imaging; at 5 µM; hits give high values; cells fed 100 µM oleate overnight

Structure (SMILES) | z-score
CCCN(CCC)c1ccc(C(O)c2nnc(-c3ccccc3)o2)cc1 (stereo not given) | -0.662 (inactive)
Cc1c(C(=O)NCc2ccccc2)cnn1-c1ccccc1 | -0.784 (inactive)
COc1cccc(/C=C(/CC(=O)Nc2ccc(N3CCOCC3)cc2)c2nc3ccccc3s2)c1 | 0.0842 (inactive)
COc1ccc(OC)c(-c2csc(-c3cccs3)n2)c1 | -0.885 (inactive)
O=[N+]([O-])c1ccccc1N/N=C1\CCc2ccccc21 | -0.00245 (inactive)
CCc1ccc(NC(=O)C(C)OC(=O)/C=C/c2cccc([N+](=O)[O-])c2)cc1 (stereo not given) | 1.35 (inactive)
CCCN(CCC)c1nc2c(C)cccn2c(=O)c1/C=C1/SC(=S)N(Cc2ccco2)C1=O | -0.326 (inactive)
Cc1ccc(N2C(=O)C(NC(=O)c3c(F)cccc3F)(C(F)(F)F)C3=C2CC(C)(C)CC3=O)cc1 (stereo not given) | -0.996 (inactive)
CC(NC(=O)c1cccc2ccccc12)c1ccc2c(c1)CCCC2 (stereo not given) | 8.48 (active)
Cc1cc(NC(=O)CSc2nc(C(C)C)nc3sc4c(c23)CCC(C)C4)no1 (stereo not given) | -0.355 (inactive)
CCOc1ccc(CCNC(=O)Nc2ccccc2)cc1OCC | -0.203 (inactive)
CN(C)c1ccc(Nc2c3c4c(cccc4n(C)c2=O)C(=O)c2ccccc2-3)cc1 | 0.335 (inactive)
CCCc1ccc(-c2csc(NC(=O)Cc3cccs3)n2)cc1 | -0.171 (inactive)
Cc1cc(C(=O)NC2CCCc3c2cnn3-c2cccc(C)c2C)c(C)o1 (stereo not given) | 0.206 (inactive)
COc1ccc(/C=C(\NC(=O)c2ccc(OCC(C)C)cc2)C(=O)OCc2ccco2)cc1 | -0.0226 (inactive)
